# According to PMC12820563, “FoxP3 forms a head-to-head dimer in vivo and stabilizes its multimerization on adjacent microsatellites”:
# In all, about 16,000 sequences were measured (“rpm ratio (pull-down/input)”: median about 0.5, highest 2% from about 5.5 on). Only a selection was taken, and the highest values are over-represented in it overall.
# Target: T1, MBP-FoxP3dN (Mus musculus, UniProt Q99JB6 188-423)
# T1 sequence: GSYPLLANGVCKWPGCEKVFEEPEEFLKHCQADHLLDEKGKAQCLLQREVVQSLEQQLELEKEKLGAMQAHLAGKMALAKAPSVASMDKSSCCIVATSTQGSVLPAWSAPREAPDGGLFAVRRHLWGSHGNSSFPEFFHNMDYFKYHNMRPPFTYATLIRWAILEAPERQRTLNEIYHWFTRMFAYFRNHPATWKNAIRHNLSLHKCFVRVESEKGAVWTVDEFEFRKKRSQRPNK
# Experiment: PD-seq (MBP pull-down with sequencing); 20 mM Tris-HCl pH 7.5, 100 mM NaCl, 1.5 mM MgCl2, 0.4 uM protein, 0.1 uM dsDNA library, 30 min, room temperature, amylose pull-down; high values mean tight binding
# Details: protein: recombinant; tags: His6-MBP; chain copies: 2; dsDNA, one strand shown
# Method in brief: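 Protein and DNA were mixed at 0.4 µM and 0.1 µM and held for 30 min at room temperature in Tris pH 7.5 buffer with NaCl and MgCl2; the protein was a His6-MBP-tagged, N-terminally truncated mouse FoxP3 or FoxP1 fragment from E. coli, and the DNA a Klenow-filled double-stranded degenerate library. Amylose resin captured the complexes, which were washed three times. Binding is read as reads-per-million enrichment of pull-down versus input after Illumina sequencing, with replicates pooled.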
row,Sequence,binding signal
1,GATGATTGTTCTCCCAGCTGATGAATTACAACCGTCGAGTAAACAAATTTTCCTAATCTTTCTGTTCAAGCGCCATCTAC,0.497 RPM ratio (pull-down/input)
2,GATGATTGTTCTCCCAGCTGATGAATTACGTGACTCGAGTAAACAAATTTTCCTAATCTTTCTGTTCAAGCGCCATCTAC,0.737 RPM ratio (pull-down/input)
3,GATGATTGTTCTCCCAGCTGATGAATTAGTCCGCTCGAGTAAACAAATTTTCCTAATCTTTCTGTTCAAGCGCCATCTAC,0.349 RPM ratio (pull-down/input)
4,GATGATTGTTCTCCCAGCTGATGAATTTTACGCATCGAGTAAACAAATTTTCCTAATCTTTCTGTTCAAGCGCCATCTAC,1.01 RPM ratio (pull-down/input)
5,GATGATTGTTCTCCCAGCTGATGAATTATACCCATCGAGTAAACAAATTTTCCTAATCTTTCTGTTCAAGCGCCATCTAC,0.433 RPM ratio (pull-down/input)
6,GATGATTGTTCTCCCAGCTGATGAATTGGAACTCTCGAGTAAACAAATTTTCCTAATCTTTCTGTTCAAGCGCCATCTAC,0.343 RPM ratio (pull-down/input)
7,GATGATTGTTCTCCCAGCTGATGAATTACGCGCATCGAGTAAACAAATTTTCCTAATCTTTCTGTTCAAGCGCCATCTAC,1.54 RPM ratio (pull-down/input)
8,GATGATTGTTCTCCCAGCTGATGAATTTCTGTGTTCGAGTAAACAAATTTTCCTAATCTTTCTGTTCAAGCGCCATCTAC,0.716 RPM ratio (pull-down/input)
9,GATGATTGTTCTCCCAGCTGATGAATTTCCATTTTCGAGTAAACAAATTTTCCTAATCTTTCTGTTCAAGCGCCATCTAC,0.295 RPM ratio (pull-down/input)
10,GATGATTGTTCTCCCAGCTGATGAATTATGCCTCTCGAGTAAACAAATTTTCCTAATCTTTCTGTTCAAGCGCCATCTAC,6.22 RPM ratio (pull-down/input)
11,GATGATTGTTCTCCCAGCTGATGAATTATGCAACTCGAGTAAACAAATTTTCCTAATCTTTCTGTTCAAGCGCCATCTAC,6.6 RPM ratio (pull-down/input)
12,GATGATTGTTCTCCCAGCTGATGAATTCGTTTCCTCGAGTAAACAAATTTTCCTAATCTTTCTGTTCAAGCGCCATCTAC,1.76 RPM ratio (pull-down/input)
13,GATGATTGTTCTCCCAGCTGATGAATTTATTTGGTCGAGTAAACAAATTTTCCTAATCTTTCTGTTCAAGCGCCATCTAC,6.15 RPM ratio (pull-down/input)
14,GATGATTGTTCTCCCAGCTGATGAATTTGTGTAGTCGAGTAAACAAATTTTCCTAATCTTTCTGTTCAAGCGCCATCTAC,6.14 RPM ratio (pull-down/input)
15,GATGATTGTTCTCCCAGCTGATGAATTGCGCTGATCGAGTAAACAAATTTTCCTAATCTTTCTGTTCAAGCGCCATCTAC,0.898 RPM ratio (pull-down/input)
16,GATGATTGTTCTCCCAGCTGATGAATTGTGCCGATCGAGTAAACAAATTTTCCTAATCTTTCTGTTCAAGCGCCATCTAC,1.02 RPM ratio (pull-down/input)
17,GATGATTGTTCTCCCAGCTGATGAATTACGAGGTTCGAGTAAACAAATTTTCCTAATCTTTCTGTTCAAGCGCCATCTAC,0.392 RPM ratio (pull-down/input)
18,GATGATTGTTCTCCCAGCTGATGAATTAAGCAGCTCGAGTAAACAAATTTTCCTAATCTTTCTGTTCAAGCGCCATCTAC,1.33 RPM ratio (pull-down/input)

row,Sequence,binding signal
1,GATGATTGTTCTCCCAGCTGATGAATTGTGACAGTCGAGTAAACAAATTTTCCTAATCTTTCTGTTCAAGCGCCATCTAC,0.817 RPM ratio (pull-down/input)
2,GATGATTGTTCTCCCAGCTGATGAATTATTCATTTCGAGTAAACAAATTTTCCTAATCTTTCTGTTCAAGCGCCATCTAC,0.406 RPM ratio (pull-down/input)
3,GATGATTGTTCTCCCAGCTGATGAATTTAGCCATTCGAGTAAACAAATTTTCCTAATCTTTCTGTTCAAGCGCCATCTAC,4.73 RPM ratio (pull-down/input)
4,GATGATTGTTCTCCCAGCTGATGAATTATGTATCTCGAGTAAACAAATTTTCCTAATCTTTCTGTTCAAGCGCCATCTAC,5.75 RPM ratio (pull-down/input)
5,GATGATTGTTCTCCCAGCTGATGAATTTATTGACTCGAGTAAACAAATTTTCCTAATCTTTCTGTTCAAGCGCCATCTAC,5.75 RPM ratio (pull-down/input)
6,GATGATTGTTCTCCCAGCTGATGAATTGAACGGGTCGAGTAAACAAATTTTCCTAATCTTTCTGTTCAAGCGCCATCTAC,0.23 RPM ratio (pull-down/input)
7,GATGATTGTTCTCCCAGCTGATGAATTGTTTTTCTCGAGTAAACAAATTTTCCTAATCTTTCTGTTCAAGCGCCATCTAC,4.35 RPM ratio (pull-down/input)
8,GATGATTGTTCTCCCAGCTGATGAATTGGTTGTGTCGAGTAAACAAATTTTCCTAATCTTTCTGTTCAAGCGCCATCTAC,5.42 RPM ratio (pull-down/input)
9,GATGATTGTTCTCCCAGCTGATGAATTCATATTGTCGAGTAAACAAATTTTCCTAATCTTTCTGTTCAAGCGCCATCTAC,1.06 RPM ratio (pull-down/input)
10,GATGATTGTTCTCCCAGCTGATGAATTTTCGCACTCGAGTAAACAAATTTTCCTAATCTTTCTGTTCAAGCGCCATCTAC,0.504 RPM ratio (pull-down/input)
11,GATGATTGTTCTCCCAGCTGATGAATTTGTGTTTTCGAGTAAACAAATTTTCCTAATCTTTCTGTTCAAGCGCCATCTAC,5.24 RPM ratio (pull-down/input)
12,GATGATTGTTCTCCCAGCTGATGAATTCGCCCACTCGAGTAAACAAATTTTCCTAATCTTTCTGTTCAAGCGCCATCTAC,0.406 RPM ratio (pull-down/input)
13,GATGATTGTTCTCCCAGCTGATGAATTTGGTTGGTCGAGTAAACAAATTTTCCTAATCTTTCTGTTCAAGCGCCATCTAC,2.96 RPM ratio (pull-down/input)
14,GATGATTGTTCTCCCAGCTGATGAATTCACGTCATCGAGTAAACAAATTTTCCTAATCTTTCTGTTCAAGCGCCATCTAC,0.59 RPM ratio (pull-down/input)
15,GATGATTGTTCTCCCAGCTGATGAATTGGGTCATTCGAGTAAACAAATTTTCCTAATCTTTCTGTTCAAGCGCCATCTAC,0.64 RPM ratio (pull-down/input)
16,GATGATTGTTCTCCCAGCTGATGAATTTGTTGTGTCGAGTAAACAAATTTTCCTAATCTTTCTGTTCAAGCGCCATCTAC,8.35 RPM ratio (pull-down/input)
17,GATGATTGTTCTCCCAGCTGATGAATTTTGCCTTTCGAGTAAACAAATTTTCCTAATCTTTCTGTTCAAGCGCCATCTAC,5.56 RPM ratio (pull-down/input)
